# Assay outcomes from PubChem.
# AMA1 RON2 block = disrupts binding of P. falciparum AMA1 to RON2; 0.2% of 360,000 active; AlphaScreen AMA1-biotinylated RON2 peptide binding; Potency, µM (highest dose often 58.2 µM), without a hit: top-dose activity change, negative = inhibition, most hits filed as inhibitors;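 also: potency is read from the fitted curve at half-maximal effect; 0% = vehicle wells and -100% = peptide control; nearly all actives have a fitted effect of over 45% in size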
#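 AMA1 (3D7) with his tag at 25 nM final met compounds first, then biotinylated RON2 peptide at 25 nM; detection used donor plus acceptor beads, 10 µg/mL apiece, read by AlphaScreen after 30 min at room temperature.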
# Cycloheximide cs = affects cycloheximide protein synthesis inhibition readout, counter-screen | 12% of 300,000 active | AID 2314 | cell reporter, cycloheximide protein synthesis inhibition counterscreen | max response, %; in the data active = max response mostly above about 13%, no sharp cut-off; inactive = mostly below about 14%; also: read at 38.3 µM for the half of the compounds with a filed dose; 0% is about no effect
# Shiga inhibitor = Shiga toxin inhibition. Vero cells, Shiga toxin protein synthesis inhibition reporter. inhibition, % at 38.7 µM. 9.2% of 290,000 active. AID 2315; in the data active = inhibition mostly above about 28%, no sharp cut-off; inactive = mostly below about 43%; also: 0% is about no effect
# AmpC detergent = AmpC beta-lactamase inhibition with detergent present | AmpC hydrolysis of nitrocefin, absorbance 480 nm, 0.01% Triton | Potency, µM (titrated, usually from 114 µM), for inactives: top-dose activity change, negative = inhibition, most hits filed as inhibitors | 0.041% of 370,000 active | AID 485294;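 also: potency is read from the fitted curve at half-maximal effect; 0% = no-compound wells and -100% = no-enzyme wells; nearly all actives have a fitted effect of over 25% in size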
# Target sequence (P00811 whole entry, looked up): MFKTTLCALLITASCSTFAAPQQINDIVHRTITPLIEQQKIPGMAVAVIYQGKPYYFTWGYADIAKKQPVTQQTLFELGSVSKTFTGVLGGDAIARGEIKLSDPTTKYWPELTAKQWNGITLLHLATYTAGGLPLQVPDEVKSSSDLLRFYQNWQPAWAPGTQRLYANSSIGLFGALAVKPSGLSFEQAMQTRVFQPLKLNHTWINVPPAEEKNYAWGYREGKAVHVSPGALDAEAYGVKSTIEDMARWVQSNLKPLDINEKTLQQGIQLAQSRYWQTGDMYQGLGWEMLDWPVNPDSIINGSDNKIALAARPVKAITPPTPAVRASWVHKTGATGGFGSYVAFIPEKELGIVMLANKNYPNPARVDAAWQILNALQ
#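 AmpC (5.3 nM in the dispensed reagent) in 20 mM phosphate pH 7.0 with 0.01% (detergent screen) or 0.0001% Triton X-100 was preincubated with compounds for 15 min at room temperature. Nitrocefin was then added from an 800 uM solution, and hydrolysis was followed at 480 nm.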
# SARS PLP yeast = inhibitors of SARS-CoV papain-like protease in yeast. S. cerevisiae expressing SARS-CoV PLpro, growth rescue. Potency, µM (titrated, usually from 32.9 µM), for the others: at the top dose activity, positive = growth rescue, most hits filed as activators. 0.19% of 330,000 active; calls by dose curve; also: potency is read from the fitted curve at half-maximal effect; 0% is about no effect; nearly all actives have a fitted effect of over 55% in size
# AmpC inh no detg = inhibitors of E. coli AmpC beta-lactamase without detergent | 0.52% of 330,000 active | P00811 | AmpC nitrocefin hydrolysis, absorbance 480 nm, 0.0001% Triton | Potency, µM (doses to about 57.1 µM), inactives show at the highest dose activity change, negative = inhibition, actives largely listed as inhibitors | AID 485341;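 also: potency is read from the fitted curve at half-maximal effect; plate controls were no compound for no effect and no enzyme for full effect; nearly all actives have a fitted effect of over 20% in size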
#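 AmpC (5.3 nM in the dispensed reagent) in 20 mM phosphate pH 7.0 with 0.01% (detergent screen) or 0.0001% Triton X-100 was preincubated with compounds for 15 min at room temperature. Nitrocefin was then added from an 800 uM solution, and hydrolysis was followed at 480 nm.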
# Active calls of the source: *; ? = inconclusive; / = no result given; [ ] = remark or other dose. Shown is part of a subset that was picked to be rich in hits. Unless noted, calls follow the shape of the dose curve; as a rule, active = well fitted curve in the direction sought with a large enough effect; inconclusive = small, poorly fitted or top-dose-only effect, or another doubt; inactive = no such curve, though single readings can be large; an effect the other way counts as inactive or inconclusive.
SMILES,AMA1 RON2 block,Cycloheximide cs,Shiga inhibitor,AmpC detergent,SARS PLP yeast,AmpC inh no detg
O=C(c1c(F)cccc1F)N1CCCC(c2nc(-c3cccs3)no2)C1 (stereo not given),2.7%,25.4,131.3*,4.7%,0.2%,2.4%
CC(C)CCOP(=O)(c1ccc(N(C)C)cc1)C(O)c1ccccc1 (stereo not given),4.4%,-4.3,-2.4,-6.7%,-1.7%,55.9%
Cc1ccc(CCNC(=O)CN(c2ccc(C)cc2)S(=O)(=O)c2c(C)noc2C)cc1,1.4%,-11.5,-11.2,-3.1%,2.1%,63.2%
Nc1nc2ccc(-c3nc4ccccc4o3)cc2s1,-11.8%,36.4*,13.2*,-1.3%,-69.5%,-5.3%
COc1cc(/C=C(\C#N)C(=O)NCC2CCCO2)ccc1O (stereo not given),3.2%,-1.8,-11.9,13.1%,3.0%,-12.5%
Cc1ccc(C(CC(=O)c2ccco2)SCCO)cc1 (stereo not given),-11.3%,37.6*,71.6*,-13.9%,-4.6%,-4.4%
COC(=O)C(C)N1C(=O)S/C(=C\c2ccc(-c3ccc(C(=O)O)cc3C)o2)C1=O (stereo not given),-3.5%,43.6*,88.9*,-2.5%,-0.6%,-27.5%
COc1ccc(CNC(=O)C(=O)c2cn(CC(=O)N3CCCC3)c3ccccc23)cc1,3.6%,18.5*,81.2,-5.4%,1.0%,142.1%
CC(C)(C)C(=O)NC(=S)Nc1sc2c(c1C#N)CCCCC2,34.5%,19.4*,37.8,6.7%,-27.9%,-22.4%
CSc1ccc(/C=N/NC(=O)c2cccc(O)c2)cc1,-3.1%,27.0*,76.0,-6.3%,-9.4%,-35.7%
CC[n+]1c(/C=C/c2ccc(OC)c(OC)c2)ccc2ccccc21,-3.5%,25.8*,115.7*,-13.1%,-6.7%,-8.9%
Cc1nnc(SCC(=O)Nc2nc3c(s2)CC(C)CC3)s1 (stereo not given),10.2%,37.3*,59.7*,-5.4%,-1.2%,-12.2%
COC(=O)Cc1nc(Nc2ccccc2)sc1C,8.5%,11.6*,9.9,-5.5%,-6.2%,-6.5%
Cc1ccccc1NS(=O)(=O)c1cc(C(=O)NCCC2=CCCCC2)ccc1Cl,?,1.4,2.7,-7.2%,-12.3%,-33.4%
Cc1ccc(CN2CC(C(=O)NCCCn3nc(C)cc3C)CC2=O)cc1 (stereo not given),-11.5%,/,/,/,/,/
CS(=O)(=O)N(CC(=O)NCCSCc1cccc(Cl)c1)c1ccccc1F,-4.6%,2.1,/,?,-0.3%,50.3%
CN(C)c1ccc(CNc2ccccn2)cc1,?,27.1*,43.0*,-17.9%,?,7.9%
CCOC(=O)N1CCC(NC(=O)CC2C(=O)NCCN2Cc2ccc(C)cc2)CC1 (stereo not given),16.3%,1.6,-28.2,2.2%,52.5%,113.1%
Cc1cccc(N/C=C/c2onc(C)c2[N+](=O)[O-])c1,-21.3%,31.3*,89.0*,-3.5%,/,/
O=C(O)c1cc(N/N=C/c2ccc3c(c2)OCCO3)ccc1Cl,5.6%,109.2*,116.0*,?,-17.5%,-23.2%
CCOC(=O)c1cnc2cc(C)nn2c1C,0.4%,10.4,26.4,-3.6%,7.9%,-13.5%
O=C(O)CSc1nnc(CSc2nc3ccccc3s2)n1-c1ccccc1,-6.9%,0.6,-12.4,-0.5%,5.1%,-12.6%
C=CCn1c(-c2cccs2)nc2ccccc21,1.3%,16.2*,23.3*,-5.0%,-9.2%,-8.6%
CC(C)=CC(=O)Nc1nnc(-c2ccccc2)s1,0.4%,45.6*,13.7*,2.9%,1.2%,-14.3%
Cc1ccc(C(=O)Nc2nccs2)s1,14.9%,59.1*,92.4*,?,-1.1%,-16.4%
SMILES,AMA1 RON2 block,Cycloheximide cs,Shiga inhibitor,AmpC detergent,SARS PLP yeast,AmpC inh no detg
COc1cc(/C=C2/SC(=Nc3ccc(O)cc3)NC2=O)cc(OC)c1O,-7.3%,-5.5,31.8,-1.6%,-3.2%,-33.6%
C=CCOc1c(CNc2ccc(C(=O)O)cc2)cccc1OCC,-0.6%,31.3*,35.8*,-0.9%,-3.3%,-15.0%
CCn1c2ccccc2c2cc(NC(=O)N3CCOCC3)ccc21,-20.2%,31.8*,85.4*,5.4%,-2.7%,39.0%
O=C1CC(c2ccccc2)CC(O)=C1C=NC1CCCCCC1 (stereo not given),-1.2%,18.2,-10.5,1.2%,-7.0%,-9.1%
CNC(=S)NNC(=O)c1oc2nc(-c3ccccc3)cc(C)c2c1N,-8.2%,-2.3,-11.7,-6.3%,-3.2%,-13.9%
O=C(c1cccc([N+](=O)[O-])c1)n1nc(-c2ccccc2)nc1NCc1ccccc1,9.5%,20.0*,47.7*,-13.8%,28.3%,-18.3%
Cc1cccc(NNC(=S)Nc2ccccc2)c1,-22.4%,/,/,/,/,/
O=C(c1ccccc1)n1nc(-c2ccccc2)nc1NCc1ccc(F)cc1,/,/,/,3.3%,/,/
COc1ccc(NC(=O)c2ccccc2Oc2ccccc2)cc1,12.4%,1.2,22.8,?,-1.6%,-28.7%
COc1ccc(CC(=O)Nc2nc(-c3cc(OC)ccc3OC)cs2)cc1,?,5.0,-4.5,8.1%,-7.0%,-18.9%
Cc1ccc(N=Nc2ccc(C)cc2NC(=O)Nc2ccccc2F)cc1,-5.5%,46.2*,33.8,-3.8%,-2.4%,-12.7%
Cc1cccc(NC(=O)NCCCCc2ccccc2)c1,21.1%,9.8,23.4*,1.6%,-10.1%,-38.5%
Cc1ccc(OCc2ccc(Br)cc2)c([N+](=O)[O-])n1,/,56.1*,83.8*,-0.2%,-0.7%,-2.0%[2.29 µM]
Clc1cccc(Nc2ncnc3ccc(Br)cc23)c1,33.8%,-4.7,-12.7,0.5%,-36.7%,-52.0%
Cc1cccc(NCc2ccc(N(C)C)cc2)n1,-54.2%,44.7*,90.8*,-4.5%,9.9%,-23.8%
CC(=O)c1sc(NC(=O)C=C(C)C)nc1C,-4.3%,43.6*,65.5*,1.2%,-0.5%,-28.8%
O=C(NCc1cccnc1)c1cccc(C(F)(F)F)c1,3.2%,-7.4,-0.7,-0.6%,1.5%,0.316µM*
CC(=O)c1ccc(-c2ccccc2)cc1,-4.8%,57.8*,41.8*,?,2.7%,-8.0%
COc1ccccc1NC(=O)c1ccc2c(Cl)c3c(nc2c1)CCCC3,/,/,/,6.7%,/,/
COc1ccc2c(c1)c1nnc(SCC(=O)N3C(C)CCCC3C)nc1n2C (stereo not given),4.5%,-3.3,22.6,-1.4%,1.9%,67.0%
OCCN(CCCn1c(-c2ccncc2)nc2ccccc21)c1nc(CN2CCCCC2)cs1,-3.2%,-3.5,6.0,?,-8.9%,-14.5%
COc1cc(/C=N/O)ccc1OCc1ccc(Cl)cc1,/,36.7*,69.7,-6.8%,-1.0%,-13.9%
CCN(CC)S(=O)(=O)c1cccc(C(=O)Nc2cc3oc4ccccc4c3cc2OC)c1,20.5%,-3.6,-1.0,0.2%,-7.1%,-28.8%
Cc1ccc(N(CC(=O)NCc2ccncc2)S(C)(=O)=O)cc1,4.1%,-6.3,-7.1,-4.2%,-1.0%,-16.1%
